# Tests used:
# Assay in all cases: yeast three-hybrid, YBZ-1, SC-Leu-His + 0.5 mM 3-AT, 4 days
# Details in all cases: tags: N-Gal4 AD-HA kept; label: inside an RPR1-promoter hybrid RNA with tandem MS2 sites; ssRNA
# PUM1 PUF domain R2-VYL = PUM1 PUF domain R2-VYL (Homo sapiens, UniProt Q14671 828-1176, N899V;Q903L)
# Summary of the method: (§1)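 A centromeric plasmid in strain YBZ-1 co-expressed Pumilio-1 PUF domain libraries, randomized at the three base-contacting residues of each repeat, with matching RNA elements; the strain carries a LexA–MS2 coat fusion and a HIS3 reporter. After four days on SC-Leu (input) or SC-Leu-His + 0.5 mM 3-AT (selection), the repeat regions were PCR-amplified and Illumina-sequenced. The interaction score is the log change in variant frequency from input to selection, using log2 and a pseudocount of 1 where absent.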
# PUM1 PUF domain R1-RLT = PUM1 PUF domain R1-RLT (Homo sapiens, UniProt Q14671 828-1176, S863R;R864L;Q867T)
# Summary of the method: as §1
# PUM1 PUF domain R7-RGL = PUM1 PUF domain R7-RGL (Homo sapiens, UniProt Q14671 828-1176, S1079R;N1080G;E1083L)
# Summary of the method: as §1
# PUM1 PUF domain R5-ERC = PUM1 PUF domain R5-ERC (Homo sapiens, UniProt Q14671 828-1176, C1007E;Q1011C)
# Summary of the method: as §1
# PUM1 PUF domain R5-LHG = PUM1 PUF domain R5-LHG (Homo sapiens, UniProt Q14671 828-1176, C1007L;R1008H;Q1011G)
# Summary of the method: as §1
# PUM1 PUF domain R5-KRD = PUM1 PUF domain R5-KRD (Homo sapiens, UniProt Q14671 828-1176, C1007K;Q1011D)
# Summary of the method: as §1
# PUM1 PUF domain R5-LWV = PUM1 PUF domain R5-LWV (Homo sapiens, UniProt Q14671 828-1176, C1007L;R1008W;Q1011V)
# Summary of the method: as §1
# PUM1 PUF domain R3-TCD = PUM1 PUF domain R3-TCD (Homo sapiens, UniProt Q14671 828-1176, C935T;R936C;Q939D)
# Summary of the method: as §1
# PUM1 PUF domain R4-ARS = PUM1 PUF domain R4-ARS (Homo sapiens, UniProt Q14671 828-1176, N971A;H972R;Q975S)
# Summary of the method: as §1
# PUM1 PUF domain R4-CPG = PUM1 PUF domain R4-CPG (Homo sapiens, UniProt Q14671 828-1176, N971C;H972P;Q975G)
# Summary of the method: as §1
# PUM1 PUF domain R5-KTL = PUM1 PUF domain R5-KTL (Homo sapiens, UniProt Q14671 828-1176, C1007K;R1008T;Q1011L)
# Summary of the method: as §1
# PUM1 PUF domain R5-KQV = PUM1 PUF domain R5-KQV (Homo sapiens, UniProt Q14671 828-1176, C1007K;R1008Q;Q1011V)
# Summary of the method: as §1
# PUM1 PUF domain R1-RLT, sequence (Q14671 828-1176 S863R/R864L/Q867T): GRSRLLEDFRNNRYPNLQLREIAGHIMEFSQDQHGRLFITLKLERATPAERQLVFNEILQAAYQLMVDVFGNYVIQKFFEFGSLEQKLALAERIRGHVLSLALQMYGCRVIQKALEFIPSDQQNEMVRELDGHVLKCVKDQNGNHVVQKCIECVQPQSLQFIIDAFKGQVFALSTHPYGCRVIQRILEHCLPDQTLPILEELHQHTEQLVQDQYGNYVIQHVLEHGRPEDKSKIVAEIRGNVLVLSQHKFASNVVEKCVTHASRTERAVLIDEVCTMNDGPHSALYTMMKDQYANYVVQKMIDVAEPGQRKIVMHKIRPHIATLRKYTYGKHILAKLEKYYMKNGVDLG
# PUM1 PUF domain R5-LHG, sequence (Q14671 828-1176 C1007L/R1008H/Q1011G): as the sequence (Q14671 828-1176 S863R/R864L/Q867T) above, with R36S, L37R, T40Q, C180L, R181H, Q184G counted along it
# PUM1 PUF domain R5-KRD, sequence (Q14671 828-1176 C1007K/Q1011D): as the sequence (Q14671 828-1176 S863R/R864L/Q867T) above, with R36S, L37R, T40Q, C180K, Q184D counted along it
# PUM1 PUF domain R5-ERC, sequence (Q14671 828-1176 C1007E/Q1011C): as the sequence (Q14671 828-1176 S863R/R864L/Q867T) above, with R36S, L37R, T40Q, C180E, Q184C counted along it
# PUM1 PUF domain R4-ARS, sequence (Q14671 828-1176 N971A/H972R/Q975S): as the sequence (Q14671 828-1176 S863R/R864L/Q867T) above, with R36S, L37R, T40Q, N144A, H145R, Q148S counted along it
# PUM1 PUF domain R5-LWV, sequence (Q14671 828-1176 C1007L/R1008W/Q1011V): as the sequence (Q14671 828-1176 S863R/R864L/Q867T) above, with R36S, L37R, T40Q, C180L, R181W, Q184V counted along it
# PUM1 PUF domain R4-CPG, sequence (Q14671 828-1176 N971C/H972P/Q975G): as the sequence (Q14671 828-1176 S863R/R864L/Q867T) above, with R36S, L37R, T40Q, N144C, H145P, Q148G counted along it
# PUM1 PUF domain R3-TCD, sequence (Q14671 828-1176 C935T/R936C/Q939D): as the sequence (Q14671 828-1176 S863R/R864L/Q867T) above, with R36S, L37R, T40Q, C108T, R109C, Q112D counted along it
# PUM1 PUF domain R7-RGL, sequence (Q14671 828-1176 S1079R/N1080G/E1083L): as the sequence (Q14671 828-1176 S863R/R864L/Q867T) above, with R36S, L37R, T40Q, S252R, N253G, E256L counted along it
# PUM1 PUF domain R5-KTL, sequence (Q14671 828-1176 C1007K/R1008T/Q1011L): as the sequence (Q14671 828-1176 S863R/R864L/Q867T) above, with R36S, L37R, T40Q, C180K, R181T, Q184L counted along it
# PUM1 PUF domain R2-VYL, sequence (Q14671 828-1176 N899V/Q903L): as the sequence (Q14671 828-1176 S863R/R864L/Q867T) above, with R36S, L37R, T40Q, N72V, Q76L counted along it
# PUM1 PUF domain R5-KQV, sequence (Q14671 828-1176 C1007K/R1008Q/Q1011V): as the sequence (Q14671 828-1176 S863R/R864L/Q867T) above, with R36S, L37R, T40Q, C180K, R181Q, Q184V counted along it
sequence,measurement,setting,value
GGCUAGAACUAGUGGAUCCCCCGGCGCCCGGCGGCUCGAGCCCGGGUAAGUGUAAAAAGUCUGCAUGCCGCCGGGCGCCAUGCCUGCAGGUCGACUCUAGAAAACAUG,binding signal,PUM1 PUF domain R2-VYL,2.41 log2 enrichment (interaction score)
GGCUAGAACUAGUGGAUCCCCCGGCGCCCGGCGGCUCGAGCCCGGGUAAGUGUAAAUUGUCUGCAUGCCGCCGGGCGCCAUGCCUGCAGGUCGACUCUAGAAAACAUG,binding signal,PUM1 PUF domain R1-RLT,4.16 log2 enrichment (interaction score)
GGCUAGAACUAGUGGAUCCCCCGGCGCCCGGCGGCUCGAGCCCGGGUAAGUCUAAAUAGUCUGCAUGCCGCCGGGCGCCAUGCCUGCAGGUCGACUCUAGAAAACAUG,binding signal,PUM1 PUF domain R7-RGL,1.29 log2 enrichment (interaction score)
GGCUAGAACUAGUGGAUCCCCCGGCGCCCGGCGGCUCGAGCCCGGGUAAGUGUGAAUAGUCUGCAUGCCGCCGGGCGCCAUGCCUGCAGGUCGACUCUAGAAAACAUG,binding signal,PUM1 PUF domain R5-ERC,3.21 log2 enrichment (interaction score)
same,binding signal,PUM1 PUF domain R5-LHG,4.33 log2 enrichment (interaction score)
same,binding signal,PUM1 PUF domain R5-KRD,1.06 log2 enrichment (interaction score)
same,binding signal,PUM1 PUF domain R5-LWV,1.82 log2 enrichment (interaction score)
GGCUAGAACUAGUGGAUCCCCCGGCGCCCGGCGGCUCGAGCCCGGGUAAGUGUAAGUAGUCUGCAUGCCGCCGGGCGCCAUGCCUGCAGGUCGACUCUAGAAAACAUG,binding signal,PUM1 PUF domain R3-TCD,4.9 log2 enrichment (interaction score)
GGCUAGAACUAGUGGAUCCCCCGGCGCCCGGCGGCUCGAGCCCGGGUAAGUGUAUAUAGUCUGCAUGCCGCCGGGCGCCAUGCCUGCAGGUCGACUCUAGAAAACAUG,binding signal,PUM1 PUF domain R4-ARS,2.12 log2 enrichment (interaction score)
same,binding signal,PUM1 PUF domain R4-CPG,3.14 log2 enrichment (interaction score)
GGCUAGAACUAGUGGAUCCCCCGGCGCCCGGCGGCUCGAGCCCGGGUAAGUGUAAAUGGUCUGCAUGCCGCCGGGCGCCAUGCCUGCAGGUCGACUCUAGAAAACAUG,binding signal,PUM1 PUF domain R1-RLT,3.03 log2 enrichment (interaction score)
GGCUAGAACUAGUGGAUCCCCCGGCGCCCGGCGGCUCGAGCCCGGGUAAGUGUCAAUAGUCUGCAUGCCGCCGGGCGCCAUGCCUGCAGGUCGACUCUAGAAAACAUG,binding signal,PUM1 PUF domain R5-ERC,1.33 log2 enrichment (interaction score)
same,binding signal,PUM1 PUF domain R5-KTL,2.84 log2 enrichment (interaction score)
same,binding signal,PUM1 PUF domain R5-LHG,1.75 log2 enrichment (interaction score)
same,binding signal,PUM1 PUF domain R5-KRD,6.86 log2 enrichment (interaction score)
same,binding signal,PUM1 PUF domain R5-KQV,5.39 log2 enrichment (interaction score)

# From PMC8384837, “Expanding the binding specificity for RNA recognition by a PUF domain”
